KAT2A inh – GCN5L2 (KAT2A) acetyltransferase inhibition. Q92830. GCN5L2 HAT assay, ThioGlo1 CoA-SH fluorescence. Potency, µM (series often up to 58.9 µM), for the others: at the highest dose activity change, negative = inhibition, usual class: inhibitors. 390,000 compounds, 0.21% hits; note: % is set by controls: 0 for no effect and ±100 for the full control effect
Target sequence (Q92830 whole entry, looked up): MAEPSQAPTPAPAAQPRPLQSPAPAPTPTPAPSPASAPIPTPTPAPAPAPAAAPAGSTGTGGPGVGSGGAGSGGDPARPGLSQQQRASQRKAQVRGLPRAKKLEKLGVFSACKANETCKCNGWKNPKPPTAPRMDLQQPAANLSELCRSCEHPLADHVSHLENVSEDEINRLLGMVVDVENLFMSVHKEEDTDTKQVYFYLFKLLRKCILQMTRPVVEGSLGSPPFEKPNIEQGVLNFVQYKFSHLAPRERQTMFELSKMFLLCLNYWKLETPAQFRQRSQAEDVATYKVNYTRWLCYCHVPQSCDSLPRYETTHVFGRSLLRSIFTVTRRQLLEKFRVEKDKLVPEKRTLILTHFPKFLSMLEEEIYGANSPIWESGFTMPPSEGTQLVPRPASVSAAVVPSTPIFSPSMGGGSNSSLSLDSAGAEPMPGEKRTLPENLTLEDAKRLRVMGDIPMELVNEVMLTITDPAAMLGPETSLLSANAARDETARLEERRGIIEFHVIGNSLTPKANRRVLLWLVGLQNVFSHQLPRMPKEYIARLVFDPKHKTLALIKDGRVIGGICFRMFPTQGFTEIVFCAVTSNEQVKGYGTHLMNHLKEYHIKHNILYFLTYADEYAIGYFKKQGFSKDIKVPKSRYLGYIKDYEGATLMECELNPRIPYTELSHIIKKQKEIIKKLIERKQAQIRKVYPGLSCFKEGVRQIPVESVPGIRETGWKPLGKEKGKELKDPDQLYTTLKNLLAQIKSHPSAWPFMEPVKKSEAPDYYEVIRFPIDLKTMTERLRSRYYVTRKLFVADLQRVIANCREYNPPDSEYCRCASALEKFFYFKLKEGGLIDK
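Compounds, pin-transferred from DMSO stocks, meet 20nM GCN5L2 for 15 min before the reaction begins with H3(1-25) peptide (75uM) and acetyl-CoA (70uM). Thiol-reactive ThioGlo1 reports CoA release over 20 min at room temperature.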
HEK293 tox – cytotoxic in the GLP-1 receptor inverse agonist counter-screen | 410,000 compounds, 0.13% hits | Potency, µM (top dose mostly 38.3 µM), without a hit: at the highest dose activity change, negative = inhibition, usual class: inhibitors | HEK293 cAMP-luciferase reporter cells, luminescence, 24 h;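 note: loss of luciferase light is scored as toxicity; % is set by controls: 0 for no effect and ±100 for the full control effect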
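Quantitative HTS format, 1536 wells, 200 cells/uL seeded. Compounds: 23 nL, 24 h, 37 °C. Detection: luciferase reagent, luminescence at 12 min RT; decreased signal taken as cytotoxic.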
GLP-1R inv ag – inverse agonists of human GLP-1 receptor. Potency, µM (series often up to 38.3 µM), for the others: at the highest dose activity change, negative = inhibition, actives largely listed as inhibitors. AID 624417. 410,000 compounds, 1.6% hits. HEK293 GLP-1R CRE-luciferase, luminescence, 24 h; GLP-1R form is constitutively active. P43220; note: % is set by controls: 0 for no effect and ±100 for the full control effect; nearly all actives have a fitted effect of over 55% in size
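Constitutively active GLP-1R drives a cAMP-responsive luciferase in stably transfected HEK293 cells; test compounds are added after overnight (12 h) attachment and left 24 hr, and signal loss in luminescence marks inhibition.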
RGS4 inh – inhibitors of human regulator of G protein signaling 4; AID 504845; Transcreener GDP fluorescence polarization, RGS4-accelerated GTP hydrolysis; Potency, µM (top dose mostly 114 µM), inactives show at the top dose activity change, negative = inhibition, actives largely listed as inhibitors; 390,000 compounds, 0.039% hits; P49798; note: % is set by controls: 0 for no effect and ±100 for the full control effect; nearly all actives have a fitted effect of over 75% in size
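MLSMR compounds (23 nl, pin-transferred) preincubated 10 min at room temperature with a 500nM (2x) first reagent, then RGS4 at 900nM (2x) plus Transcreener GDP mix added; fluorescence polarization (620/688 nm) read before and after 90 min at 30 °C.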
GLP1R ag – GLP-1 receptor (human) agonism | P43220 | HEK293 GLP-1R CRE-luciferase, luminescence, 4-6 h; cells express a hypersensitive GLP-1R form | Potency, µM (top dose mostly 45.6 µM), inactives show at the highest dose activation, hits mostly activators | 380,000 compounds, 0.007% hits; note: % of control where 0% means no effect
PTHR1 ag – activates the human parathyroid hormone receptor PTHR1; Q03431; HEK293 GP2 PTHR1 cells, GloSensor cAMP luminescence, 1 h; Potency, µM (series often up to 115 µM), for inactives: top-dose activation, most hits filed as activators; 410,000 compounds, 0.075% hits; note: nearly all actives have a fitted effect of over 55% in size
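HEK-293-derived GP2 cells expressing PTHR1 and a GloSensor cAMP reporter, 3,000/well, plated overnight, given luciferin plus IBMX (each 0.5 mM as added) for 1 h at 37 °C, then compound for 1 h at 37 °C. Luminescence was read after 15 min at room temperature.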
An asterisk follows results filed as active; i = inactive; ? = inconclusive; / = not tested or not shown; [ ] = remark or other dose. Most compounds without a hit are left out; they make up all but 1.8% or so of the library. Calls come from the whole dose curve; as a rule, active = well fitted curve in the direction sought with a large enough effect; inconclusive = small, poorly fitted or top-dose-only effect, or another doubt; inactive = no such curve, though single readings can be large; an effect the other way counts as inactive or inconclusive. Potency is the fitted concentration of half-maximal effect.

SMILES	KAT2A inh	HEK293 tox	GLP-1R inv ag	RGS4 inh	GLP1R ag	PTHR1 ag
Cc1ccc(-c2csc(N3CCC[C@@H]3C(=O)NCCn3c(C(F)(F)F)nc4ccccc43)n2)cc1	-14.4%	-4.6%	?	-23.1%	-4.9%	?
CN(C)c1ccc(NC(=O)Cn2c(SCc3ccc(F)cc3)nc3cccnc32)cc1	-6.9%	-1.9%	-10.9%	-0.7%	/	50.1µM*
CC(=O)c1c(C)[nH]c(C(=O)Nc2nc(-c3ccc(Cl)cc3)cs2)c1C	-6.3%	-1.1%	-5.5%	1.8%	-5.3%	-92.9%
C[C@@](N)(C(=O)O)[C@@H]1C[C@@H]1C(=O)O	-11.6%	/	/	23.8µM*	/	/
Cc1cc2c(cc1S(=O)(=O)Nc1ccc(OC(F)(F)F)cc1)OCC(=O)N2	-20.8%	-2.7%	?	-9.9%[56.9 µM]	8.6%	-6.9%
O=C(COc1ccccc1-c1nc(-c2ccccc2)no1)Nc1ccc([N+](=O)[O-])cc1	-2.8%	2.3%	7.5%	-23.5%	/	-3.7%
Cc1cccc(NC(=O)CNC(=O)CSc2nc(N)cc(N)n2)c1C	-22.7%	-4.8%	24.1%	12.5%	4.1%	i
Oc1c(I)cc(I)c2cccnc12	-1.0%	-9.3%	-14.9%	-28.5%	0.8%	-2.9%
CCc1ccn2cc(-c3cc(-c4ccccc4)no3)nc2c1	?	-11.8%	-73.7%	-46.4%	-3.2%	-39.8%
C/C(=N\Nc1nc(Cl)c(Cl)cc1Cl)c1ccc(S(=O)(=O)NCc2ccco2)cc1	-0.2%	-26.0%	-4.1%	-36.1%	-3.2%	-46.8%
C/C(=N\NC(=S)NCc1ccccc1)c1ccc(Br)cc1	-3.5%	?	?	-37.8%	25.8%	i
CCNc1ncc2nc(C)c(=O)n(CCOC)c2n1	-26.2%	/	/	/	/	/
Cc1cc(N2CCCCC2)nc2ccc(NC(=O)c3ccc(Br)o3)cc12	-2.0%	?	2.82µM*	-23.2%	-7.1%	-34.1%
COc1ccc(C(C(=O)NC2CCCCC2)N(C(=O)CCl)c2cccc(Cl)c2)cc1 (stereo not given)	1.4%	-15.0%	2.82µM*	1.6%	-33.7%	-41.4%
CCCCOc1ccc(C(=O)NCC(=O)N2CC(C)CC(C)C2)cc1 (stereo not given)	-2.3%	-0.6%	11.2µM*	1.3%	-0.6%	i
COCC(=O)OC1CCn2c1nc1c2C(=O)C(C)=C(NC(C)=O)C1=O (stereo not given)	/	11.2µM*	10µM*	-37.9%	-13.1%	-17.9%
O=C(Nc1ccc(OC(F)(F)F)cc1)c1nc2ccccc2nc1N1CCCCC1	-14.1%	9.6%	-2.6%	2.4%	/	-11.4%
COC(=O)c1cn(-c2ccccc2)nc1-c1ccc(OC)cc1	-19.9%	4.6%	-10.6%	18.8%	14.4%	-28.7%
O=C(CSc1ccccc1)N(c1ccc(Br)cc1)c1nccs1	-12.3%	-1.1%	11.2µM*	7.3%[11.4 µM]	13.2%	-0.1%
CN1CCN(c2ccccc2NC(=O)c2ccc(Br)o2)CC1	-6.8%	-8.9%	77.8%	29.9%	0.2%	i
Cc1nn(Cc2ccc(Cl)cc2Cl)c(C)c1NC(=O)c1sc2ccccc2c1Cl	-14.2%	-0.1%	3.1%	-27.4%	-10.1%	-23.6%
CCN(CC)S(=O)(=O)c1cccc(NC(=O)CN(C)C2CCCCC2)c1	-6.2%	0.4%	?	5.1%	9.2%	-5.2%
COc1cccc(N2CCN(c3ncnc4c3[nH]c3ccc(F)cc34)CC2C)c1 (stereo not given)	-10.4%	3.16µM*	?	-1.9%	-53.8%	-20.8%[57.5 µM]
Cc1ccc(S(=O)(=O)c2c(C)cc(C)nc2Oc2cccc(C(F)(F)F)c2)cc1	-17.9%	4.4%	5.01µM*	-14.9%	-10.4%	-52.1%[57.5 µM]
O=C(Nc1ccc(F)cc1F)c1sccc1SCc1cccc(C(F)(F)F)c1	-8.0%	-2.6%	10µM*	-6.2%	-5.3%	-20.5%
SMILES	KAT2A inh	HEK293 tox	GLP-1R inv ag	RGS4 inh	GLP1R ag	PTHR1 ag
CC(C)CN(CC(C)C)C(=O)Nc1ccccc1F	-1.4%	29.8%	8.91µM*	1.7%	11.4%	i
C#CC(=O)N(c1cc(OC)ccc1OC)C(C(=O)NC1CCCC1)c1cccs1 (stereo not given)	?	5.01µM*	7.94µM*	-11.0%	-41.9%	-27.5%
CCCCn1c(N)c(N(CC(C)C)C(=O)C2CCN(S(=O)(=O)c3ccc(C)c(C)c3)CC2)c(=O)[nH]c1=O	?	?	?	-11.3%	-2.3%	-1.2%
CCN1CCN(Cc2ccc(NC(=O)c3cc(NC(=O)C(=O)c4c[nH]c5ccccc45)cc(OC)c3)cc2C(F)(F)F)CC1	-18.2%	?	10µM*	-14.4%	-15.0%	-18.4%
CN(C(=O)CC(=O)Nc1ccc(Cl)c(Cl)c1)c1ccccc1	-6.7%	-4.6%	-11.1%	-0.6%	0.9%	13.6%
O=C1[C@H]2[C@@H](c3ccc(C(F)(F)F)cc3)N[C@]3(CCCN(Cc4ccc(C(F)(F)F)cc4)C3=O)[C@H]2C(=O)N1Cc1ccccc1	/	3.4%	4.47µM*	/	-3.6%	-20.0%
CC(C)(C)OC(=O)N(Cc1ccccc1)Cc1cccc(OCc2cccc(NC(=O)C3CC3)c2)c1	/	11.6%	10µM*	7.8%	-0.3%	-23.6%
NS(=O)(=O)c1cccc(NC(=S)NC(=O)C23CC4CC(CC(C4)C2)C3)c1	-2.6%	-16.2%	1.26µM*	-29.4%	10.1%	-21.3%
CCN(CC)CCOC(=O)c1ccc(NC(=O)CCCN2C(=O)S/C(=C/c3ccc(OC)cc3)C2=S)cc1	-5.7%	?	2.82µM*	?	-3.0%	i
CCOc1ccc(C(=O)N2CCCC(c3nc(-c4ccc(C)o4)no3)C2)cc1 (stereo not given)	3.1%	-6.3%	11.2µM*	-7.5%	15.4%	-14.3%
COc1ccc(C(=O)Nc2nc3nccc(-c4ccccc4)n3n2)cc1	-3.1%	10.3%	0.2%	7.2%	0.3%	i
C[C@@H]1C[C@H](Nc2ccccc2)c2ccccc2N1C(=O)c1cccnc1	-18.6%	-7.7%	?	-5.5%	-26.2%	i
Cc1ccc2c(c1)C(=O)N1[C@H]3c4ccccc4OC[C@@H]3[C@H](c3ccccc3)[C@]1(C)C(=O)N2	-9.0%	11.1%	11.2µM*	-9.7%	-2.5%	i
CCOc1ccc(NS(=O)(=O)c2cccc(C(=O)N3CCN(C/C=C/c4ccccc4)CC3)c2)cc1	/	-29.1%	10µM*	-20.3%	-10.7%	-47.5%
COC(=O)c1ccc(NC(=O)CN2CCCN(Cc3ccc(Cl)cc3)S2(=O)=O)cc1	-6.4%	9.2%	?	22.9%	/	-14.0%
C[C@H]1CN([C@@H](C)CO)C(=O)Cc2cc(NC(=O)CCC(F)(F)F)ccc2O[C@H]1CN(C)Cc1ccc(-c2ccccc2)cc1	-17.5%	1.7%	4.47µM*	3.7%	-1.0%	6.8%

Screening data: PubChem, National Center for Advancing Translational Sciences (NCATS)
